Assay outcomes: PubChem, National Center for Advancing Translational Sciences (NCATS)
Tau fibril ThT: inhibitors of human tau fibril formation, thioflavin T binding; Potency, µM (highest dose often 57.4 µM), usual class: inhibitors; hit rate 2.1% among 270,000; AID 1460; P10636; recombinant tau K18 P301L, heparin-induced fibrillization, ThT fluorescence; note: nearly all actives have a fitted effect of over 55% in size
Target sequence (P10636 561-689 P618L limits assumed): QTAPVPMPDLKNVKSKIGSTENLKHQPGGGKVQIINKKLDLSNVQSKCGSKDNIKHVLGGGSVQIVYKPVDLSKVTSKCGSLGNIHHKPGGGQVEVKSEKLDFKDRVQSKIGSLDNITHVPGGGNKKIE
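Heparin-induced fibrillization of the P301L-mutant K18 repeat-domain fragment of human tau was followed by ThT binding in quantitative high-throughput format.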
Tau fluor cs: counter-screen for tau fibril formation inhibitors; hit rate 0.93% among 280,000; tau K18 P301L Alexa594 fluorescence, heparin fibrillization; Potency, µM (titrated, usually from 57.7 µM); AID 1463; note: nearly all actives have a fitted effect of over 55% in size
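Human tau K18 P301L (15 uM unlabeled, 0.24 uM Alexa 594-labeled) in 100 mM sodium acetate pH 7 with 20 uM heparin, 6 hr at 37 C. ThT 30 uM added, 1 hr ambient; Alexa 594 FP and total fluorescence read at 555/632 nm.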
TexasRed fluor: Texas Red fluorescence interference in TRb-SRC2 counter-screen; Potency, µM (titrated, usually from 106 µM); hit rate 0.29% among 280,000; TRb/SRC2 Texas Red total fluorescence interference; active = well fitted curve in either direction with a large enough effect; inconclusive = small, poorly fitted or top-dose-only effect
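Human TRb ligand-binding domain at 0.6 uM with 20 nM Texas Red SRC2 peptide in Tris buffer containing 1 uM T3 and 5% DMSO, incubated with compound 5 h at ambient temperature. Total fluorescence (555/632 nm) calculated as parallel + 2 × perpendicular.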
Tau fibril FP: inhibitors of human tau fibril formation | AID 1468 | P10636 | hit rate 0.39% among 280,000 | Potency, µM (top dose mostly 57.7 µM), actives largely listed as inhibitors | K18 P301L tau heparin fibrillization, Alexa594 FP, 6 h; note: nearly all actives have a fitted effect of over 55% in size
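Quantitative HTS format: compounds meet 15 uM recombinant K18 P301L tau and Alexa 594-tau tracer in 100 mM sodium acetate pH 7; 20 uM heparin triggers fibrillization at 37 C over 6 hr; FP gives the signal.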
TRb SRC2 PPI: disrupts binding of human TR beta to SRC2 | P10828 | TRbeta-SRC2 peptide binding, fluorescence polarization; receptor liganded with 1 µM T3 | Potency, µM (doses to about 106 µM), actives largely listed as inhibitors | hit rate 0.065% among 280,000 | AID 1469; note: nearly all actives have a fitted effect of over 50% in size
Target sequence (P10828 whole entry, looked up): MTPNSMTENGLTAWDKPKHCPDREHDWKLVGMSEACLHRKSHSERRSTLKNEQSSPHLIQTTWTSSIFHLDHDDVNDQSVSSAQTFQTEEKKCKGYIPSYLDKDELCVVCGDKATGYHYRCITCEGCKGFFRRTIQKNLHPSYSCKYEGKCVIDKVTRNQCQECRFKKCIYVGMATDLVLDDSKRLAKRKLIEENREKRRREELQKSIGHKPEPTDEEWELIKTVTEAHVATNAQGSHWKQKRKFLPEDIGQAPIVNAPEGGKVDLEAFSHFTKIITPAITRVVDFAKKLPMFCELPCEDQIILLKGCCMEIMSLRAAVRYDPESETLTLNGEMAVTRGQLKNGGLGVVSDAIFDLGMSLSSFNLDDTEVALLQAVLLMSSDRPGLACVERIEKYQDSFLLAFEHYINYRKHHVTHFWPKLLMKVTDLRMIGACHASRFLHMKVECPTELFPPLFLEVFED
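Human TRb LBD (0.6 uM) plus Texas Red-labeled SRC2 peptide (20 nM), 1uM T3, 5% DMSO, 5 hr at ambient temperature. Decreased polarization (555/632 nm) flags inhibition; data normalized to free and bound peptide controls.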
Hits are given with their value; – = inactive; ? = inconclusive; · = no result shown; ! = not active in a repeat; [ ] = remark or other dose. The list is not random: actives were taken first. Their share in the collection is about 3%. Unless noted, calls come from the whole dose curve; as a rule, active = well fitted curve in the direction sought with a large enough effect; inconclusive = small, poorly fitted or top-dose-only effect, or another doubt; inactive = no such curve, though single readings can be large; an effect the other way counts as inactive or inconclusive.

SMILES | Tau fibril ThT | Tau fluor cs | TexasRed fluor | Tau fibril FP | TRb SRC2 PPI
COc1cc(/C=C2/CCC/C(=C\c3cc(O)c(OC)c(Cl)c3)C2=O)cc(Cl)c1O | 11µM | ? | – | ? | –
Cc1ccc(NC2=CC(=O)C(=O)c3ccccc32)cc1 | 25µM | ? | – | ? | –
CN(C)c1ccc(-c2nc(Nc3ccncc3)c3ccccc3n2)cc1 | 7.1µM | 7.1µM[quencher] | – | ? | –
COc1cc(OC)c(C2C=C(c3ccc(C)cc3)Nc3c(C(=O)Nc4ccccc4)cnn32)cc1OC (stereo not given) | – | 18µM[quencher] | – | – | –
O=C(O)c1cc(O)c2c(c1)C(=O)c1cc(O)cc(O)c1C2=O | 7.08µM | ? | – | – | –
NS(=O)(=O)c1ccc(N/C=C\C(=O)c2ccc(F)cc2)cc1 | – | – | – | – | –
Cc1cccc(NC(=O)Cn2cc(C(=O)C3CCCCC3)c3ccccc32)c1 | – | – | – | ? | –
O=C(Nc1ccc(F)cc1)Nc1nnc(COc2ccccc2F)s1 | – | ? | – | 14µM | –
COc1ccc(Br)cc1CNc1ccc2[nH]c(=O)[nH]c2c1 | ? | – | – | – | –
O=C(O)c1ccccc1N/N=C/c1c(Sc2nnnn2-c2ccccc2)nc2ccccn2c1=O | 7.9µM | ? | – | – | –
O=C(Nc1ccc(N2CCN(c3ccc(O)cc3)CC2)cc1)Oc1ccccc1 | 5.01µM | 7.94µM[quencher] | – | – | –
CCOc1ccc(C[C@H]2NC(=O)CCSSC[C@@H](C(=O)N3CCC[C@H]3C(=O)N[C@@H](CCCN)C(=O)NCC(N)=O)NC(=O)[C@H](CC(N)=O)NC(=O)[C@H]([C@@H](C)O)NC(=O)[C@H]([C@@H](C)CC)NC2=O)cc1 | · | · | – | · | –
O=C(CNC(=O)c1ccccc1)NC1(C(=O)NC2CCCC2)CCCCC1 | – | 2.8µM[quencher] | – | ? | –
Cc1c(Cl)cccc1NS(=O)(=O)c1ccc(-c2cnc(C3CC3)o2)cc1 | – | ? | – | – | –
O=C(N/N=C(\CC(=O)c1cccs1)C(F)(F)F)c1ccncc1 | 14µM | ? | – | – | –
CC(=O)c1ccc(Nc2c3c(nc4ccccc24)CCCC3)cc1 | – | – | – | – | –
O=C(O)c1cc(-c2ccco2)nc2ccc(Br)cc12 | 15.8µM! | ? | – | ? | –
COc1ccc2c(c1)cc(CNc1ccc(OC)c(OC)c1)c(=O)n2CC(=O)Nc1ccccc1C | ? | ? | – | – | –
S=c1[nH]c(-c2ccccc2)cn1/N=C/c1ccncc1 | 11.2µM | ? | – | – | –
Cc1ccc(C)c(CSc2nnc(C)n3c2cc2sccc23)c1 | ? | – | – | – | –
CN1CCN(NS(=O)(=O)c2cccs2)CC1 | 12.6µM | – | – | ? | –
O=C(NCCCCCCNC(=O)ON=C1CCCCC1)ON=C1CCCCC1 | – | – | – | – | –
Cc1ccccc1NC(=O)c1cnc2sc(N3CCCC3)nn2c1=O | – | – | – | – | –
COc1cc(OC)cc(C(=O)NC(=S)NNC(=O)Cc2cccs2)c1 | – | – | 0.316µM[quencher] | – | ?
CC1(OC(=O)c2cnc3ccccc3n2)C(=O)C=C2C=C3CCCN3C=C2C1=O (stereo not given) | –[11.5 µM] | –[11.6 µM] | –[11.2 µM] | –[11.6 µM] | –[11.2 µM]
SMILES | Tau fibril ThT | Tau fluor cs | TexasRed fluor | Tau fibril FP | TRb SRC2 PPI
CC(Cl)(Cl)C(=O)OCCOc1cc(Cl)c(Cl)cc1Cl | · | · | – | · | –
O=C(CN1CC[n+]2c(-c3cccs3)csc21)c1ccc(-c2ccccc2)cc1 | – | – | – | – | –
CN(C)c1ccc(N=Nc2ccccc2C(=O)OCC(=O)N2CCCC2)cc1 | 13µM | – | – | – | –
CCN1C(=O)/C(=C/c2ccc(C)o2)N(C)C1=S | 22µM | – | – | ? | –
CCOC(=O)c1ccc(NC(=O)CC2Nc3cccc4cccc(c34)NC2=O)cc1 (stereo not given) | 12.6µM | 8.91µM[quencher] | ? | ? | –
COc1cc(CNc2ccc(N3CCN(C(C)=O)CC3)cc2)ccc1OCc1ccc(F)cc1 | ? | – | – | – | –
CC(=O)c1ccc(NC(=S)Nc2ccn(Cc3ccc(Br)cc3)n2)cc1 | – | 10µM[quencher] | – | ? | –
CN(C)C=Nc1ccccc1C1C=NNC1=O (stereo not given) | 11µM | – | – | – | –
Cc1ccc(C(=O)c2cn(Cc3ccc(F)cc3)c3nc(C)ccc3c2=O)cc1 | – | – | 0.011µM[quencher] | – | –
COc1ccc(-c2nc(SCC(=O)NC3CCCC3)c(-c3ccccc3)[nH]2)cc1OC | ? | 14µM[quencher] | – | ? | –
CCCCC(CC)COC(=O)c1ccc(C(=O)OCC(CC)CCCC)cc1 (stereo not given) | · | · | – | · | –
COc1ccc(/C=C/C(=O)Nc2ccc3nc(N4CCC(C)CC4)cc(C)c3c2)cc1OC | 3.55µM | 3.55µM[quencher] | – | – | –
CSc1ccc(C2c3c(-c4ccccc4O)n[nH]c3C(=O)N2Cc2ccncc2)cc1 (stereo not given) | – | ? | – | – | –
CCc1ccccc1N1CSC2=C(C#N)C(c3cc(OC)c(OC)cc3OC)CC(=O)N2C1 (stereo not given) | 28µM | – | – | ? | –
Fc1cccc(Nc2ncnc3c2cnn3-c2ccccc2)c1 | ? | ? | – | 25µM | –
Clc1ccccc1CNc1ncnc2c1c(-c1ccccc1)cn2-c1ccccc1 | – | – | – | – | –
Nc1cc([N+](=O)[O-])ccc1Nc1ccccc1 | 16µM | ? | – | ? | –
CCn1c(=O)sc2cc(NS(=O)(=O)c3ccc(F)c(C)c3)ccc21 | – | ? | – | – | –
CC1=C(c2ccc(Cl)cc2)S(=O)(=O)N=C1N1CCN(c2cccc(C)c2)C(C)C1 (stereo not given) | ? | – | – | – | –
C[C@H]1Cc2c(-c3ccccc3)nc3c(c2CO1)CN(S(=O)(=O)c1ccc(C#N)cc1)CC3 | –[11.5 µM] | –[11.6 µM] | –[11.2 µM] | –[11.6 µM] | –[11.2 µM]
Cn1cc(/C=C2\SC(=S)N(NC(=O)c3ccccc3)C2=O)c2ccccc21 | ? | – | ? | 25µM | 18µM
O=C(CSc1nnc(-c2ccccc2)o1)c1nnc(-c2ccccc2)o1 | 16µM | ? | – | ? | –
CCOC(=O)c1cc(S(=O)(=O)N2CCN(c3ccccc3OC)CC2)[nH]n1 | – | – | – | – | –
CCOCCCNC(=O)/C(C#N)=C/c1ccc([N+](=O)[O-])o1 | 14µM | – | – | ? | –
CCCCN(CC)CCNC(=O)CCn1cnc2onc(-c3ccc(F)cc3)c2c1=O | – | – | – | – | –
COCCCNC(=O)CSc1nc(-c2ccc(OC)c(OC)c2)[nH]c1-c1ccc(F)cc1 | ? | ? | – | – | –
COc1cc(CNc2ccc(O)cc2)cc(Br)c1OCc1ccccc1 | 25µM | 13µM[quencher] | – | ? | ?
CCOC(=O)N1CCc2c(sc3c2c(=O)n(CCc2ccccc2)c(=O)n3Cc2c(F)cccc2Cl)C1 | – | – | – | – | –
